# PubChem BioAssay (NCI)
# This is part of a sample that, as a whole, favours compounds with a hit. Of some 83,000 tested, about 20% had one in any assay.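 Activity criterion: percent growth below 10, measured after cells in 96-well plates were exposed to a single compound concentration for 48 hours.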 Unmarked numbers belong to inactive results. Activity calls are given as the source filed them.
# Key:
# Assay in all cases: NCI-60 one-dose screen, 48 h (100 = growth as untreated, 0 = no growth, -100 = all killed)
# Details in all cases: 10 µM
# [1] = test system: HCT-15 colon
# [2] = test system: SNB-75 CNS
# [3] = test system: SNB-19 CNS
# [4] = test system: U251 CNS
# [5] = test system: SK-MEL-5 melanoma
# [6] = test system: UACC-62 melanoma
# [7] = test system: LOX IMVI melanoma
# [8] = test system: SK-MEL-28 melanoma
# [9] = test system: SK-MEL-2 melanoma
# [10] = test system: EKVX NSCLC
# [11] = test system: SN12C renal
# [12] = test system: UO-31 renal
# [13] = test system: TK-10 renal
# [14] = test system: ACHN renal
# [15] = test system: CAKI-1 renal
# [16] = test system: MOLT-4 leukemia
# [17] = test system: PC-3 prostate
# [18] = test system: A498 renal
# [19] = test system: CCRF-CEM leukemia
# [20] = test system: HT29 colon
Structure (SMILES),growth [1],growth [2],growth [3],growth [4],growth [5],growth [6],growth [7],growth [8],growth [9],growth [10],growth [11],growth [12],growth [13],growth [14],growth [15],growth [16],growth [17],growth [18],growth [19],growth [20]
COc1cc2c3c(n([C@@H]4CCOC4)c(=O)c2cc1OC)-c1cc2c(cc1C3=O)OCO2,60.5%,38%,30.1%,13.4%,14.2%,3.12% (active),9.49% (active),73.2%,94%,64.2%,18.3%,5.77% (active),99.7%,0.739% (active),23.2%,20.4%,–,–,–,–
Clc1ccc(Cc2ccncc2)cc1,104%,89.8%,98.9%,113%,104%,95.3%,97.9%,112%,121%,101%,95.4%,–,–,–,130%,114%,103%,104%,104%,–
COc1ccc([C@H]2[C@H](C(=O)Nc3cccnc3)c3ccccc3C(=O)N2c2ccccc2)cc1,78.1%,98.9%,88.4%,74.8%,79.4%,92.3%,92.5%,102%,86.2%,94.5%,99.4%,99.5%,93%,90.3%,93.7%,77.5%,–,–,–,–
OCCn1cccn1,98.6%,109%,113%,101%,99%,114%,96.3%,117%,118%,105%,104%,–,107%,–,86.4%,95.7%,100%,94.2%,99.7%,–
COc1cc(-c2nn(-c3cccc(NC(=O)NCCNC(=O)c4ccccc4)c3)cc2-c2ccncc2)ccc1Cl,9.91% (active),33.4%,35.3%,25.3%,-72.7% (active),21.9%,2.52% (active),7.24% (active),-20.9% (active),–,25.2%,13.6%,36.3%,12.2%,–,–,6.41% (active),-3.29% (active),7.68% (active),–
C[C@]12CC[C@@H]3c4ccc(O)cc4CC[C@H]3[C@@H]1CC[C@@H]2NS(=O)(=O)c1ccc(C(F)(F)F)cc1,32.7%,62.1%,97.5%,–,41.2%,73.5%,–,73.1%,–,–,42%,13.6%,–,–,38.6%,–,24.2%,–,–,–
Cc1cc(SCc2ccccc2)nc(N)n1,104%,–,92.1%,118%,117%,87.5%,103%,106%,119%,96.7%,92.5%,98.1%,107%,–,112%,98.5%,111%,89.4%,88.1%,–
Cc1cn(-c2cccc(NC(=O)c3ccc(C)c(Nc4nccc(-c5cccnc5)n4)c3)c2)cn1,–,-45% (active),51.2%,–,40.2%,3.99% (active),-65.5% (active),-37.6% (active),75.8%,–,-4.51% (active),-22.6% (active),-46.3% (active),-31.9% (active),–,5.78% (active),34.4%,–,25%,-43.4% (active)
Cc1ccc(C2=NN(c3ccc(S(C)(=O)=O)cc3)C(=O)CC2)cc1,–,8.1% (active),55%,–,13.9%,42.9%,33.7%,51.4%,6.35% (active),–,39.7%,41.1%,67%,54.5%,–,20%,29.3%,–,14.9%,11.1%
Cc1ccc(C(C)C)c(O)c1NC(=O)OC(C)C,92.2%,77.5%,99.4%,105%,97.6%,92%,99.4%,101%,96.6%,92.3%,91.9%,–,116%,–,121%,122%,85.5%,91.5%,104%,–
COc1cc(C2CC(c3ccc4c(c3)OCO4)=NN2c2ccccc2)cc(OC)c1OC (stereo not given),81%,58.8%,84.8%,38.9%,86%,76.7%,89.4%,99.7%,108%,89.4%,90.9%,–,112%,–,75.4%,82.3%,92.6%,97.9%,80.8%,–
O=c1c(Br)ccc(Br)cc1Br,-32.8% (active),–,86.6%,–,32.4%,-5.1% (active),-76.9% (active),-53.4% (active),-73.3% (active),99.1%,–,–,-44.5% (active),-79.1% (active),-81.3% (active),-36.8% (active),-24.7% (active),93%,-41.4% (active),–
Cc1ccccc1N1C(=O)c2cc(S(N)(=O)=O)c(Cl)cc2NC1C (stereo not given),108%,87.1%,116%,105%,104%,114%,99.7%,116%,–,111%,108%,82.8%,104%,108%,103%,84.9%,93.6%,108%,103%,–
c1ccc2c(c1)Cc1ccccc1N2CCN1CCCCC1,94.2%,94.7%,90.6%,90.1%,95.5%,–,87.8%,110%,97%,101%,–,83.8%,104%,89.6%,90.7%,83.3%,82.7%,107%,98.7%,–
COc1cc2c(Nc3ccc(S(N)(=O)=O)cc3)ncnc2c(OC)c1OC,98%,89.5%,93.5%,96.9%,91.4%,97.4%,99.9%,98.7%,92.4%,100%,93.5%,67.3%,–,99.4%,92%,97.3%,84.7%,103%,92.5%,–
CC(C)(C)c1ccc(S(=O)(=O)N[C@H]2CC[C@H]3[C@@H]4CCc5cc(OS(=O)(=O)O)ccc5[C@H]4CC[C@]23C)cc1,35.4%,61.6%,92.3%,–,52.5%,62%,–,77.5%,–,–,27.4%,17%,–,–,41.5%,15.2%,27.5%,28.1%,–,–

Structure (SMILES),growth [1],growth [2],growth [3],growth [4],growth [5],growth [6],growth [7],growth [8],growth [9],growth [10],growth [11],growth [12],growth [13],growth [14],growth [15],growth [16],growth [17],growth [18],growth [19],growth [20]
CCOC(=O)c1sc2ncnc(Nc3ccc(NC(=O)Nc4ccc(Cl)cc4)cc3)c2c1C,33.9%,17.6%,73.7%,26.3%,32.2%,78.8%,44.4%,79.5%,87.2%,74.4%,60.5%,54.9%,89.4%,64.4%,–,66.3%,–,–,–,–
CC1/C=C/C=C/C=C/C=C/C=C/C=C/C=C/C(O[C@@H]2O[C@H](C)[C@H](O)[C@@H](O)[C@@H]2N)CC(O)C(C(=O)O)C(O)CC(=O)CC(O)CC(O)CC(O)CC(=O)CCCC(=O)CC(=O)OC1C(C)CC(C)C(O)CC(=O)c1ccc(N)cc1 (stereo not given in full),-95.5% (active),-96.6% (active),-99% (active),-100% (active),-99% (active),-98.7% (active),-96.9% (active),-94.3% (active),–,-98.6% (active),-93.4% (active),-96.4% (active),-96.8% (active),-99.7% (active),-98.2% (active),-72.2% (active),-95.7% (active),-98.4% (active),-59.2% (active),–
S=C1N(c2ccccc2)CN(C2CCCCC2)CN1c1ccccc1,95.3%,90.1%,95.3%,98.5%,97.9%,97.7%,95.6%,104%,106%,–,103%,92.3%,–,97.6%,–,125%,84%,103%,80.6%,–
Cc1cc(Cl)ccc1Nc1nc(C(F)(F)F)ccc1C(=O)N/N=C/c1c(Cl)cccc1Cl,9.11% (active),-16.4% (active),13.5%,-1.74% (active),-85.4% (active),-12.9% (active),10%,24.7%,-17.4% (active),0.628% (active),6.51% (active),4.21% (active),–,-8.52% (active),-22.7% (active),-16.8% (active),-13.7% (active),-60.8% (active),-18% (active),–
COc1cc(-c2ccc[nH]2)[nH]c1/C=C1\N=C(C)C(C(=O)NC(C)C)=C1C,8.9% (active),-13.7% (active),74.5%,31.4%,-88.4% (active),-33.5% (active),-62.6% (active),44%,–,35.4%,38.3%,-35% (active),17.7%,12.6%,20%,-14.2% (active),–,67.7%,–,–
S=c1cnc2ccccc2[nH]1,102%,86.5%,109%,95.5%,97.6%,98.8%,94.3%,108%,95.6%,107%,–,76.6%,112%,101%,–,91.7%,86.1%,99%,103%,–
CC(=O)N[C@H](C(=O)N[C@@H](CCCNC(=N)N)C(=O)N[C@@H](CCCCN)C(=O)N[C@@H](CCCNC(=N)N)C(=O)N[C@]1(C)CCC/C=C\CCC[C@@](C)(C(=O)N[C@@H](CC(C)C)C(=O)N[C@@H](CC(C)C)C(=O)N[C@@H](CCC(N)=O)C(=O)N[C@@H](CCC(=O)O)C(=O)N[C@@H](CCCNC(=N)N)C(=O)N[C@@H](CCC(=O)O)C(=O)N[C@@H](CC(C)C)C(=O)N[C@H](C(=O)N[C@@H](CCC(=O)O)C(N)=O)C(C)C)NC(=O)[C@H](CCCNC(=N)N)NC(=O)[C@H](CC(C)C)NC1=O)C(C)C,109%,119%,105%,100%,102%,–,105%,111%,101%,101%,103%,114%,96.2%,109%,–,105%,104%,116%,–,–
COc1ccc(-c2nn(-c3cccc(Cl)c3)cc2-c2nc(N)[nH]c(=O)c2C#N)cc1,65.4%,68.9%,60.3%,–,67.6%,58.8%,63%,90.4%,70.9%,31.8%,–,29.7%,110%,87.5%,30.6%,53.7%,75.5%,–,61.6%,–
CC(C)(O)CCl,102%,110%,102%,103%,104%,102%,104%,110%,153%,–,106%,107%,111%,108%,103%,107%,102%,106%,–,–
COc1ccc(/C=C/c2nnc(/C=C/c3ccc(OC)c(OC)c3)o2)cc1OC,21.6%,38.4%,14.8%,16.2%,2.81% (active),9.17% (active),4.41% (active),30.6%,20.3%,36.9%,22.1%,37.4%,–,45.4%,51.4%,20.3%,31.5%,31.4%,–,–
CN(C)c1nc(N)c2nccnc2n1,120%,84.8%,104%,112%,107%,98%,95.1%,118%,97.9%,98.3%,–,–,–,105%,84.7%,98.1%,104%,93%,114%,–
COc1ccc(N=Nc2cc(OC)c(OC)c(OC)c2)cc1,82%,78.7%,89%,79.5%,80%,–,79%,92%,74.1%,–,–,58.6%,84.7%,80.2%,70.2%,78%,67.2%,–,65.6%,–
COc1cc(C2CC(c3ccccc3)=NN2C(C)=O)cc(OC)c1OC (stereo not given),25.6%,-17.1% (active),49%,27.7%,35.3%,44.6%,41.7%,59.3%,47.6%,51%,63.5%,58.1%,–,54.9%,38.8%,29%,37.3%,50.6%,34.5%,–
C#C[C@]1(O)CCC2C3CCc4cc(OC5CCCC5)ccc4C3CC[C@@]21C (stereo not given in full),24%,96%,104%,69.9%,100%,81.1%,42%,103%,–,86.3%,70.9%,72.5%,86.9%,73.3%,–,59.8%,57.9%,85.1%,85.4%,–
COc1ccc(-c2nn(-c3cccc(Cl)c3)cc2/C=C2\NC(=S)N(c3ccc(Cl)cc3)C2=O)cc1,–,0.109% (active),63.2%,–,24.2%,3.65% (active),1.65% (active),-33.5% (active),-26.3% (active),–,20.4%,53.6%,27.7%,51.1%,–,-22.9% (active),42.5%,–,21.9%,9.73% (active)
CCN(CC)CCCC(C)N=C(C1=C(C(=NC(C)CCCN(CC)CC)c2cccc(OC)c2)C(=O)NC1=O)c1cccc(OC)c1 (stereo not given),-30.7% (active),-28.5% (active),–,-51.3% (active),-93.8% (active),-75.4% (active),-73.9% (active),-69.1% (active),-53.7% (active),–,–,-97.2% (active),-31.1% (active),-64% (active),-57.9% (active),-15.7% (active),3.15% (active),18.7%,-21.4% (active),–
